About 79,000 compounds went through this panel and 15% of them were active in at least one assay; those are over-represented in the sample as a whole. Cut-off read from the data, not from the text of the source: active = growth inhibition above about 70%; inactive = the rest.
Columns and labels:
[1] = NCI Yeast Anticancer Drug Screen. Data for the rad50 strain (AID 155);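 note: 0% = growth of vehicle-only cultures of the same strain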; settings: S. cerevisiae rad50 strain growth inhibition; at 50.0 µM; active compounds read high
Outline: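 A DNA repair-deficient yeast mutant serves as the test organism; compound-induced growth inhibition is calculated against vehicle-treated cells.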

[2] = NCI Yeast Anticancer Drug Screen. Data for the mec2-1 strain (AID 157); settings: S. cerevisiae mec2-1 strain, at 50.0 µM, active compounds read high
Outline: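 Cells of the genetically defined mec2-1 yeast strain are incubated with test compound. Inhibition of growth is calculated against vehicle-treated controls.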

[3] = NCI Yeast Anticancer Drug Screen. Data for the sgs1 mgt1 strain (AID 161);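 note: 0% = growth of cultures given vehicle only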; settings: S. cerevisiae sgs1 mgt1 strain, at 50.0 µM, active compounds read high
Outline: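 Mutant yeast exposed to compound; growth scored against vehicle-only wells.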

[4] = NCI Yeast Anticancer Drug Screen. Data for the cln2 rad14 strain (AID 165);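 note: 0% = growth equal to vehicle treated cultures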; settings: S. cerevisiae cln2 rad14 strain, at 50.0 µM, active compounds read high
Outline: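 The screen exposed genetically defined yeast (cln2 rad14) to test compounds and scored growth inhibition relative to vehicle-treated controls.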

[5] = NCI Yeast Anticancer Drug Screen. Data for the bub3 strain (AID 167); settings: S. cerevisiae bub3 mutant strain, at 50.0 µM, active compounds read high
Outline: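 Inhibition values come from growth of compound-treated mutant yeast normalised to vehicle-treated controls.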

[6] = NCI Yeast Anticancer Drug Screen. Data for the mlh1 rad18 strain (AID 175); settings: S. cerevisiae mlh1 rad18 strain growth inhibition; at 50.0 µM; active compounds read high
Outline: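 Compound-treated yeast growth, normalised to vehicle controls. Strain bears defined DNA repair mutations.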

Measured: growth inhibition

O=C(Nc1nc(C23CC4CC(CC(C4)C2)C3)cs1)c1cc2ccc(O)cc2oc1=O
inactive: [1] 0.7% | [2] 15.8% | [3] 3.55% | [4] 21.9% | [5] 0.2% | [6] -16.6%

C/C=N/Nc1ccccc1
inactive: [1] 24.8% | [2] -1.4% | [3] 18.2% | [4] 32.9% | [5] 31.9% | [6] 30%

Cc1ccccc1NC(=O)c1ccccc1
inactive: [1] 1.35% | [2] 2.3% | [3] -5.6% | [4] -14.7% | [5] 5.85% | [6] 3.1%

N=S(=O)(c1ccccc1)c1ccccc1[N+](=O)[O-] (stereo unspecified)
inactive: [1] 41.4% | [2] 17.9% | [3] 56% | [4] 49.5% | [5] 19.5% | [6] 57.2%

CCOc1ccc(NC(=O)CC2SC(N)=NC2=O)cc1 (stereo unspecified)
inactive: [1] -15.2% | [2] -35.5% | [3] -1.9% | [4] 8.5% | [5] -2.8% | [6] -0.6%

CCCCOC(=O)OCCOCCOC(=O)OCCCC
inactive: [1] -7.75% | [2] 3.1% | [3] 2.6% | [4] -70.8% | [5] -9.2% | [6] 0.35%

N#CC1=C(O)/C(=C\C=C\c2ccccc2)N(C(=O)c2ccccc2)C1=N
inactive: [1] 12.2% | [2] -7.6% | [3] -6.2% | [4] 10.2% | [5] -6.85% | [6] 19.1%

O=C(NC1CCCCC1)C1C(=O)C(=O)N(C2CCCCC2)C1=O (stereo unspecified)
inactive: [1] -14.5% | [2] -1.35% | [3] -13.9% | [4] -8.65% | [5] -5.8% | [6] -28.2%

Cc1cc(O)cc(O)c1C(=O)O[C@]1(C)C(=O)C=C2C=C(/C=C/C(=O)O)OC=C2C1=O
inactive: [1] -2.6% | [2] -16.9% | [3] -9.95% | [4] 9.6% | [5] -13.5% | [6] -3.9%

CC(=O)OCC1OC(n2cc(C)c(=O)[nH]c2=O)C(NC(=O)C(Cl)(Cl)Cl)C(OC(C)=O)C1OC(C)=O (stereo unspecified)
inactive: [1] 6.3% | [2] -4.6% | [3] 2.75% | [4] 0% | [5] 0% | [6] 2.3%

CC1(C)CCC(C)(C)C1C(=O)NC(O)C(=O)O (stereo unspecified)
inactive: [1] -21.4% | [2] 8.8% | [3] -33% | [4] -2.2% | [5] 3.25% | [6] -9.8%

CSC(=N\N=C(/C)c1ccc(Br)cc1)/N=C/N(C)C
inactive: [1] 46.2% | [2] 23.2% | [3] 55.5% | [4] 19% | [5] 28.1% | [6] 31.7%

CCOP(=O)(OCC)C1=C(P(=O)(OCC)OCC)C(F)(F)C1(F)F
inactive: [1] -9.35% | [2] -5% | [3] -6.7% | [4] -13.1% | [5] -0.95% | [6] -6.3%

COc1ccc2oc3c(C)cc4c(OC)nnc(OC)c4c3c2c1
inactive: [1] -43.8% | [2] -52.9% | [3] -13.4% | [4] -18.1% | [5] -5.35% | [6] -12.8%

CCC/C(=N/NC(N)=O)C1=CCCCC1
inactive: [1] 0.45% | [2] -5.45% | [3] -2.6% | [4] -28.4% | [5] -18.9% | [6] 3.4%

Cc1ccc(N)c(C#N)c1
inactive: [1] -11.8% | [2] 11.7% | [3] -5.7% | [4] 1% | [5] -5% | [6] 4.65%

O=C(O)Cn1c[n+](NC(=O)Cc2ccccc2)cn1
inactive: [1] -19.6% | [2] -25.4% | [3] -25% | [4] -41.8% | [5] -34.5% | [6] -10.8%

C1CCN(c2nn[nH]n2)CC1
inactive: [1] 4.05% | [2] -2% | [3] 3.75% | [4] -10.3% | [5] 12.4% | [6] 0.4%

CC(=O)NNC(=S)N/C=C(\C#N)C(=O)c1ccc2ccccc2c1
inactive: [1] -59.4% | [2] -22.2% | [3] -12.7% | [4] -1.1% | [5] -25.5% | [6] -53%

NNC(=O)c1ccccc1F
inactive: [1] -19.6% | [2] -19.4% | [3] -16.3% | [4] -4.7% | [5] -10.2% | [6] -19.2%

CN1CCN(CCCNN)CC1
inactive: [1] 2.05% | [2] -17.1% | [3] -17.6% | [4] 3.55% | [5] -70.6% | [6] -30.1%
